Experimental data as given in PubChem BioAssay (EPA / NIEHS).
“And” between values parts separate entries of the source, which are not always exact repeats. Equal values may be shown once. Inconclusive results are not listed. The source made the active and inactive calls. Rule for the calls: active = hit-call score of the fitted dose curve at least 0.9, where 1 is the maximum; inconclusive = response in the unintended direction; inactive = score below 0.9.

Test system: not listed separately
Assay: ACEA_AR_agonist_AUC_viability: ACEA Biosciences xCELLigence Real-Time Cell Analysis on Androgen Receptor Agonism for Viability (AID 2283775)
Procedure, shortened: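 Real-time impedance tracking of 22Rv1 growth, readings every 5 min for 5 h then hourly; area-under-curve viability endpoint at 80 hours, relative to DMSO. Compounds at eight concentrations, 1:4 steps, top 100 uM, n = 2.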
With `OCC(CO)(CBr)CBr` the outcome was “inactive”. With `NCc1cccc(CN)c1` the outcome was “inactive”. For `CC(=O)Nc1ccc(O)cc1`, the outcome was “inactive”.

Test system: not listed separately
Assay: ACEA_AR_antagonist_AUC_viability: ACEA Biosciences xCELLigence Real-Time Cell Analysis on Androgen Receptor Antagonism for Viability (AID 2283776);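 note: 22Rv1 human prostate cancer cells growing on impedance electrode plates; hits lower the growth signal relative to DMSO meaning cytotoxicity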
Procedure, shortened: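 Real-time electrical impedance tracks 22Rv1 proliferation after continuous compound exposure (top 100 uM final, 1:4 steps, 8 concentrations). The 80 h area-under-curve serves as the cytotoxicity readout relative to DMSO.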
For `O=C(O)c1cccc(C(=O)O)n1`, the outcome was “inactive”. In the case of `N=C(N)c1ccc(OCCCCCOc2ccc(C(=N)N)cc2)cc1`, the AC50 is reported as 17.3 µM (active). In the case of `OCC(CO)(CBr)CBr`, the outcome is reported as “inactive”. In the case of `O=C(c1ccccc1)c1ccccc1`, the outcome is reported as “inactive”. In the case of `CC(=O)Nc1ccc(O)cc1`, the outcome is reported as “inactive”. In the case of `CCCCCCCCCC=CCC1CC(=O)OC1=O` (stereo not given), the outcome is reported as “inactive”.

Test system: not listed separately
Assay: ACEA_ER_AUC_viability: ACEA Biosciences xCELLigence Real-Time Cell Analysis on Estrogen Receptor Agonism for Viability (AID 2283782);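 note: hit means loss of impedance signal meaning reduced cell growth or viability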
Procedure, shortened: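 T-47D; phenol red-free RPMI1640 + 10% CS-FBS; 8 conc., 1:4 serial, max 100 uM final, ≤0.5% DMSO; n = 2; continuous exposure; impedance monitored to 80 h post-dose; AUC vs DMSO.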
With `O=C(O)c1cccc(C(=O)O)n1` the outcome was “inactive”. In the case of `O=C1c2ccc(O)c(O)c2C(=O)c2c(O)ccc(O)c21`, the AC50 is reported as 6.67 µM (active). With `CCCCCCCCCCCCCCC` the outcome was “inactive”. With `CCCCN(C)C` the outcome was “inactive”. For `CCC(=O)O`, the outcome was “inactive”. For `C=CCOCC(CO)(CO)CO`, the outcome was “inactive”. In the case of `CC(C)CCOCCC(C)C`, the AC50 is reported as 37.5 µM (active). For `CCN(CCC#N)c1ccccc1`, the outcome was “inactive”. For `Clc1ccc2c(Cl)ccnc2c1`, the outcome was “inactive”. In the case of `CN(C)c1ccc(C(=C2C=CC(=[N+](C)C)C=C2)c2ccccc2)cc1`, the AC50 is reported as 3.16 µM (active) and 3.1 µM (active). With `Oc1cccc2c(O)cccc12` the AC50 was 20.2 µM (active). With `CC(C)(O)C(=O)c1ccccc1` the outcome was “inactive”. For `CCO[Si](C)(C)OCC`, the outcome was “inactive”. For `N=C(N)c1ccc(OCCCCCOc2ccc(C(=N)N)cc2)cc1`, the AC50 was 63.5 µM (active). With `NCc1cccc(CN)c1` the outcome was “inactive”. In the case of `Oc1cc2ccccc2cc1O`, the AC50 is reported as 40.8 µM (active). In the case of `C=CC(=O)OCCN(CC)CC`, the outcome is reported as “inactive”. With `C=CC(=O)OCCC(F)(F)C(F)(F)C(F)(F)C(F)(F)C(F)(F)C(F)(F)C(F)(F)C(F)(F)F` the outcome was “inactive”. In the case of `O=C(O)CCC(F)(F)C(F)(F)C(F)(F)C(F)(F)C(F)(F)C(F)(F)F`, the outcome is reported as “inactive”. With `CC1=NN(c2ccccc2)C(=O)C1` the outcome was “inactive”. For `Nc1ccn([C@@H]2O[C@H](CO)[C@@H](O)C2O)c(=O)n1` (stereo not given in full), the AC50 was 9.92 µM (active). For `OCCN1CN(CCO)CN(CCO)C1`, the AC50 was 81.8 µM (active). In the case of `c1ccc2c(c1)CCC2`, the outcome is reported as “inactive”. In the case of `C=CC(C)(CCC=C(C)C)OC(C)=O` (stereo not given), the outcome is reported as “inactive”. In the case of `CC(C)(C)C1CCCCC1O` (stereo not given), the AC50 is reported as 77.7 µM (active). With `CCCCCCCCCC=CCC1CC(=O)OC1=O` (stereo not given) the outcome was “inactive”. With `C=COC(=O)C(C)(C)CCCCCC` the AC50 was 19.6 µM (active). For `COc1ccc(C#N)cc1`, the AC50 was 50 µM (active).

Molecular target: AR (gene 367) (UniProt P10275)
Sequence (P10275 whole entry, looked up): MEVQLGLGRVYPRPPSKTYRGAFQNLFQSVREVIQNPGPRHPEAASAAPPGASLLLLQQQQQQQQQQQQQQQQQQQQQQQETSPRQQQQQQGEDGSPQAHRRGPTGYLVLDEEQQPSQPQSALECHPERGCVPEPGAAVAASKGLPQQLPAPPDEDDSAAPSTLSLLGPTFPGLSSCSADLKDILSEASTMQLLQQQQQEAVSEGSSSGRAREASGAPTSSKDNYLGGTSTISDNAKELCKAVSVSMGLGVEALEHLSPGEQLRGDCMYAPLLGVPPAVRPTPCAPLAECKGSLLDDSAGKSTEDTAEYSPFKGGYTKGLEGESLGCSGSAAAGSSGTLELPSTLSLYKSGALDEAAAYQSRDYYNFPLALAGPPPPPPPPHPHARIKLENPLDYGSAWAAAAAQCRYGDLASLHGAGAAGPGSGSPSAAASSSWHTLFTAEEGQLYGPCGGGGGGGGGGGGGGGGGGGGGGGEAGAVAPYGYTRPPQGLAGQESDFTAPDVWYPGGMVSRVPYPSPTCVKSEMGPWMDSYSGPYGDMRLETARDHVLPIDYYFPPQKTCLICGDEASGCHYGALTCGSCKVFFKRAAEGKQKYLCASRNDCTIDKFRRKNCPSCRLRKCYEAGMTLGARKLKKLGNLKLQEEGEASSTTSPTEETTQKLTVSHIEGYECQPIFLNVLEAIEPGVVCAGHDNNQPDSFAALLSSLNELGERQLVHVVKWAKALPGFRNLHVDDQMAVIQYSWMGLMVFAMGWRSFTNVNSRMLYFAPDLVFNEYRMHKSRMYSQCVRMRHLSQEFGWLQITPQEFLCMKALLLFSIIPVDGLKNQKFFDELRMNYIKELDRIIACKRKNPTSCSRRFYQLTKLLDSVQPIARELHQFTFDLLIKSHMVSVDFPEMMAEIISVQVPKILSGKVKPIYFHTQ
Assay: ACEA_AR_antagonist_80hr: ACEA Biosciences xCELLigence Real-Time Cell Analysis on Androgen Receptor Antagonism for Proliferation (AID 2283787);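 note: 22Rv1 human prostate cancer cells with growth followed by electrical impedance; hits lower the impedance growth signal relative to DMSO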
Procedure, shortened: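 Growth-kinetic antagonist readout in 22Rv1 cells, taken 80 h after continuous compound exposure. Activity fitted as signal loss relative to DMSO negative control.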
In the case of `O=C(c1ccccc1)c1ccccc1`, the outcome is reported as “inactive”. In the case of `CC(=O)Nc1ccc(O)cc1`, the outcome is reported as “inactive”. For `CCCCCCCCCC=CCC1CC(=O)OC1=O` (stereo not given), the outcome was “inactive”.
